Experiment [1] concerns the target ATP-dependent 6-phosphofructokinase (Trypanosoma brucei brucei) (UniProt O15648). As to the kind of experiment: qHTS Assay to Find Inhibitors of T. brucei phosphofructokinase: hit validation (AID 492961).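 Note: luminescence reports ADP formed as PFK phosphorylates fructose-6-phosphate with ATP; series mostly up to about 51 µM.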 An outline of the steps:
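ADP-Glo luminescence read-out of ADP formed by 1.25 nM PFK from 0.1 mM ATP and 0.5 mM F6P (TEA pH 8.0, 45 min, RT). Compounds titrated; activity normalized to no-enzyme and full-enzyme controls.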

Experiment [2] addresses Ubiquitin carboxyl-terminal hydrolase 1 (Homo sapiens) (UniProt O94782). In words: Inhibitors of USP1/UAF1: Pilot qHTS (AID 504865). Note: nearly all actives have a fitted effect of over 35% in size. Note: potency is the fitted concentration of half-maximal effect. The method, boiled down:
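USP1/UAF1 complex (1nM) preincubated with compound 15 min at room temperature, then Ub-Rho substrate (150nM final) added. Fluorescence read kinetically at 480/540 nm, 6 reads every 60 seconds. Buffer: 50mM HEPES pH 7.8, 0.5mM EDTA, 0.1 mg/ml BSA, 1mM TCEP, 0.01% Tween-20.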
(In general: In qHTS, concentration-response curves come from the screen itself.)

Here are results for 27 molecules from PubChem BioAssay (NCATS).

Each structure is given as a SMILES string. Records with an inconclusive call do not appear. Where a call stands in place of a potency, no number is given. Active and inactive are the calls of the source. Calls come from the whole dose curve; as a rule, active = well fitted curve in the direction sought with a large enough effect; inconclusive = small, poorly fitted or top-dose-only effect, or another doubt; inactive = no such curve, though single readings can be large; an effect the other way counts as inactive or inconclusive.

Chain of ATP-dependent 6-phosphofructokinase (Trypanosoma brucei brucei) (O15648 whole entry, looked up): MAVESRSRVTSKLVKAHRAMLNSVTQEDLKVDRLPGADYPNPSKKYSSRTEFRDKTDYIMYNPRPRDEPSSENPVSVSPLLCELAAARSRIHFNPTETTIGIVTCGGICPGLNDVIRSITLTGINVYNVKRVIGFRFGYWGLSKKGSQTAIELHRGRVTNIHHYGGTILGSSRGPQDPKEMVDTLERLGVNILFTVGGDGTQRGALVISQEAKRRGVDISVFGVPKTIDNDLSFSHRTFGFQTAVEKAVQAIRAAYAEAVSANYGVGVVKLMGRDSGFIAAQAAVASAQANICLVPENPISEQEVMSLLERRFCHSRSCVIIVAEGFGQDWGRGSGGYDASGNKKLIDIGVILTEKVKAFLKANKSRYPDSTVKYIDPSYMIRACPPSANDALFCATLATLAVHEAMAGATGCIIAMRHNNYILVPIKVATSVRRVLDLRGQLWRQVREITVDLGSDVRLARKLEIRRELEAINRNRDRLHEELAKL
Chain of Ubiquitin carboxyl-terminal hydrolase 1 (Homo sapiens) (O94782 whole entry, looked up): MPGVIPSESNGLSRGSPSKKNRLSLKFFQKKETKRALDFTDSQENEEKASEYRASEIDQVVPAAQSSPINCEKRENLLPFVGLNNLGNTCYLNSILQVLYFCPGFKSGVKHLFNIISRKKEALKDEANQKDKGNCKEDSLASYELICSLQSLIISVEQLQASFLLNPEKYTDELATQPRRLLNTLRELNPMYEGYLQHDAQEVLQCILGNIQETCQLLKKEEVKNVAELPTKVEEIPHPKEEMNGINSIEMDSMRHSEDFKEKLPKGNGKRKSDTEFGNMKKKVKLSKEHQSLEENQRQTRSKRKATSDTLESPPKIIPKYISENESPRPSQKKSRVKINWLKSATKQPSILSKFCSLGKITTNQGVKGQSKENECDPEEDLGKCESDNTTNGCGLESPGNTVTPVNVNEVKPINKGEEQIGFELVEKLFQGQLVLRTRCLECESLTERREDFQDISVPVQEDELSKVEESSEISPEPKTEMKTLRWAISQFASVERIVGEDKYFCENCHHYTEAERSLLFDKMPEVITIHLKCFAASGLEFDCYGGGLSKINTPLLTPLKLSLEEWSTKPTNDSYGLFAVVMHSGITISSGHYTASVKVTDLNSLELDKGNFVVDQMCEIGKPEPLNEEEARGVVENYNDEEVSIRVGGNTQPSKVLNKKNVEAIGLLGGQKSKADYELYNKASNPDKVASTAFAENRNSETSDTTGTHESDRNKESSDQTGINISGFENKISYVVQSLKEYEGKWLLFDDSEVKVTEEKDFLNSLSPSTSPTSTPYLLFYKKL

For `C=C(c1ccc(C(=O)O)cc1)c1cc2c(cc1C)C(C)(C)CCC2(C)C`, in experiment [1], the result was inactive. Further, the Potency in experiment [2] was 22.4 µM (active).

As to `CCCc1cc(=O)[nH]c(=S)[nH]1`, the molecule was called inactive in experiment [1]. Besides, the Potency result in experiment [2] is “inactive”.

Regarding `O=C(NC(Cc1cc(=O)[nH]c2ccccc12)C(=O)O)c1ccc(Cl)cc1` (stereo not given), in experiment [1], the call was inactive. Also, the Potency entry in experiment [2] is “inactive”.

In the case of `S=c1nc[nH]c2nc[nH]c12`, the Potency result in experiment [2] is “inactive”.

Turning to `Cn1c(NCCN(CCO)CCCc2ccc([N+](=O)[O-])cc2)cc(=O)n(C)c1=O`, the molecule was classed as inactive in experiment [1]. Besides, the Potency entry in experiment [2] was “inactive”.

`COCCCOc1ccnc(CS(=O)c2nc3ccccc3[nH]2)c1C` (stereo not given): in experiment [1], the call was inactive. Also, in experiment [2], the Potency result was “inactive”.

`CN(c1nccc(=O)[nH]1)C1CCN(c2nc3ccccc3n2Cc2ccc(F)cc2)CC1`: in experiment [1], the result was inactive. Also, in experiment [2], the Potency result is “inactive”.

Regarding `O=c1oc2cc(O)ccc2s1`, the result in experiment [1] was inactive. In addition, in experiment [2], the Potency result is “inactive”.

Take `CCCOc1ccc2nc(NC(=O)OC)[nH]c2c1`: in experiment [2], the Potency result is “inactive”.

Regarding `N=C(N=C(N)N)N1CCOCC1`, in experiment [1], the call was inactive. The Potency entry in experiment [2] was “inactive”.

Consider `Cc1cc2cc3c(C)cc(=O)oc3c(C)c2o1`, for which the call in experiment [1] was inactive. Moreover, in experiment [2], the Potency result is “inactive”.

As for `CCCCCCCCOc1ccccc1C(=O)Nc1ccc(C(=O)OCC[N+](C)(CC)CC)cc1`, the Potency in experiment [2] was 79.4 µM (active).

Turning to `NS(=O)(=O)c1cc(C(=O)O)c(NCc2ccco2)cc1Cl`, the Potency entry in experiment [2] is “inactive”.

Take `CN1CCC(=C2c3ccccc3CCc3sccc32)CC1`: in experiment [1], the molecule was classed as inactive. The Potency entry in experiment [2] is “inactive”.

For the molecule `O=P(O)(O)C(O)(Cn1ccnc1)P(=O)(O)O`, the molecule was called inactive in experiment [1]. Besides, in experiment [2], the Potency entry is “inactive”.

Consider `O=C(CS(=O)Cc1ccco1)NCC=CCOc1cc(CN2CCCCC2)ccn1` (stereo not given), for which the molecule was called inactive in experiment [1]. In addition, the Potency result in experiment [2] was “inactive”.

As for `O=C(O)c1cn(-c2ccc(F)cc2)c2cc(N3CCNCC3)c(F)cc2c1=O`, in experiment [1], the molecule was called inactive. Also, the Potency result in experiment [2] was “inactive”.

For the molecule `Cc1cc2c(s1)Nc1ccccc1N=C2N1CCN(C)CC1`, in experiment [1], the outcome was inactive. Besides, the Potency result in experiment [2] is “inactive”.

For `CCN(CCO)CCCC(C)Nc1ccnc2cc(Cl)ccc12` (stereo not given), in experiment [1], the molecule was classed as inactive. Besides, the Potency entry in experiment [2] is “inactive”.

For the molecule `CCc1nc(N)nc(N)c1-c1ccc(Cl)cc1`, in experiment [2], the Potency result was “inactive”.

Take `Cc1cc(=O)oc2cc(O)ccc12`: the call in experiment [1] was inactive. In experiment [2], the Potency result was “inactive”.

For the molecule `c1ccc2[nH]c(-c3cscn3)nc2c1`, the Potency result in experiment [2] was “inactive”.

Regarding `CC[C@]1(O)C[C@H]2CN(CCc3c([nH]c4ccccc34)[C@@](C(=O)OC)(c3cc4c(cc3OC)N(C=O)[C@H]3[C@@](O)(C(=O)OC)[C@H](OC(C)=O)[C@]5(CC)C=CCN6CC[C@]43[C@@H]65)C2)C1`, in experiment [1], the molecule was called inactive. For the same molecule, the Potency result in experiment [2] is “inactive”.

For `Nc1ccc(S(N)(=O)=O)cc1`, in experiment [2], the Potency result is “inactive”.

Take `O=C(NCCO[N+](=O)[O-])c1cccnc1`: in experiment [1], the result was inactive. Besides, the Potency entry in experiment [2] is “inactive”.

Regarding `Cc1ccc(C)c(OCCCC(C)(C)C(=O)O)c1`, the Potency entry in experiment [2] was “inactive”.

On to `COc1c2occc2cc2ccc(=O)oc12`, for which the Potency result in experiment [2] was “inactive”.
